Screening results: PubChem BioAssay, National Center for Advancing Translational Sciences (NCATS)
The full list was thinned out, with hits kept by preference.
SARS PLpro yeast – inhibitors of SARS-CoV papain-like protease in yeast. S. cerevisiae expressing SARS-CoV PLpro, growth rescue. Potency, µM (highest dose often 32.9 µM), for inactives: at the highest dose activity, positive = growth rescue, hits mostly activators. 330,000 compounds, 0.19% hits. AID 485353; note: potency is the fitted concentration of half-maximal effect; 0% is about no effect; nearly all actives have a fitted effect of over 55% in size
Shiga toxin inh – blocks Shiga toxin action in Vero cells; Vero cells, Shiga toxin protein synthesis inhibition reporter; 290,000 compounds, 9.2% hits; inhibition, % at 38.7 µM; in the data active = inhibition mostly above about 28%, no sharp cut-off; inactive = mostly below about 43%; note: 0% is about no effect
NS1 inh – influenza NS1 inhibition. Potency, µM (top dose mostly 46.1 µM), for the others: at the top dose activity, positive = more growth. 270,000 compounds, 0.4% hits. AID 2326; note: potency is the fitted concentration of half-maximal effect; actives are rising curves; nearly all actives have a fitted effect of over 50% in size
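OD600 was taken as the measure of yeast growth restored by compound in an NS1-expressing S. cerevisiae strain. Cells had been washed out of glucose medium and diluted 1:100 into galactose -URA medium, pH 6.0.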
Tb PYK inh – blocks Trypanosoma brucei pyruvate kinase; Q57TT1; TbPYK enzyme, Kinase-Glo Plus ATP luminescence, 45 min; Potency, µM (doses to about 76.8 µM), inactives show at the highest dose activity, negative = inhibition, most hits filed as inhibitors; 410,000 compounds, 0.12% hits; active = well fitted curve in the direction sought with a large enough effect; inconclusive = small, poorly fitted or top-dose-only effect, or another doubt; inactive = no such curve, though single readings can be large; an effect the other way counts as inactive or inconclusive; note: potency is the fitted concentration of half-maximal effect; % is set by controls: 0 for no effect and ±100 for the full control effect; nearly all actives have a fitted effect of over 50% in size
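ADP (130 uM final) triggers the TbPYK reaction after compound addition; incubation is 45 min at room temperature. Kinase-Glo Plus is then added and luminescence imaged. Normalized data are fitted to concentration-effect curves.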
LmPK inhibitor – LmPK (Leishmania mexicana) enzyme inhibition | purified LmPK, Kinase-Glo ATP luminescence, 1 h | Potency, µM (highest dose often 57.5 µM), without a hit: at the top dose activity change, negative = inhibition, hits mostly inhibitors | 290,000 compounds, 0.37% hits | AID 1721; active = well fitted curve in the direction sought with a large enough effect; inconclusive = small, poorly fitted or top-dose-only effect, or another doubt; inactive = no such curve, though single readings can be large; an effect the other way counts as inactive or inconclusive; note: potency is the fitted concentration of half-maximal effect; % is set by controls: 0 for no effect and ±100 for the full control effect
Target sequence (Q27686 whole entry, looked up): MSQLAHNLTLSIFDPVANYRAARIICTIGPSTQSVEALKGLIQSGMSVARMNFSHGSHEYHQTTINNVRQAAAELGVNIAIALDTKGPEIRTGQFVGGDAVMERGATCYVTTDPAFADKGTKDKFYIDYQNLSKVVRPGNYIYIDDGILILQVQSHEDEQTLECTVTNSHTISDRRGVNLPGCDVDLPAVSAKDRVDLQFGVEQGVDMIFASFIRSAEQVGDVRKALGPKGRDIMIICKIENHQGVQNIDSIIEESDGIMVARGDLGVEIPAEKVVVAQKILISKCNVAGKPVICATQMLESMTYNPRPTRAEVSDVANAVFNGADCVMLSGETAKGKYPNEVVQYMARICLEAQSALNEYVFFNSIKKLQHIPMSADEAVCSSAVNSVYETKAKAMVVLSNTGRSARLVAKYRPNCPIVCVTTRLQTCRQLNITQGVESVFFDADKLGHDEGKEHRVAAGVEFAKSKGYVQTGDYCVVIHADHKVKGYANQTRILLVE
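Pyruvate kinase activity monitored as ATP production (luciferase luminescence). Conditions: 0.1 nM enzyme, 0.5 mM PEP, 0.1 mM ADP, 1 h, RT; normalized against uninhibited and no-enzyme wells.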
Cycloheximide cs – counter-screen hit for Shiga toxin inhibitors, cycloheximide | 300,000 compounds, 12% hits | max response, % | cell reporter, cycloheximide protein synthesis inhibition counterscreen; in the data active = max response mostly above about 13%, no sharp cut-off; inactive = mostly below about 14%; note: read at 38.3 µM for the half of the compounds with a filed dose; 0% is about no effect
* marks the source's active call; other numbers are inactive results; ? = inconclusive; . = no result shown; [ ] = dose if it differs, or a comment. Unless noted, calls come from the whole dose curve.

SMILES | SARS PLpro yeast | Shiga toxin inh | NS1 inh | Tb PYK inh | LmPK inhibitor | Cycloheximide cs
Cc1ccc(C)c(N2CCN(CCCNC(=O)c3ccc4nc(CCc5ccccc5)oc4c3)CC2)c1 | . | . | . | -3.3% | . | .
COc1ccc(OCC(=O)C2CC2)c(C#N)c1 | 0.2% | 25.6 | -4.4% | 2.4% | -0.1% | 27.1*
CN(CC(=O)NCC(c1ccco1)N1CCCCC1)S(=O)(=O)c1ccc(Cl)cc1 (configuration not stated) | 6.2% | . | . | 2.2% | . | .
COc1cc(C2C(=O)N(C3CCCCC3)CC(=O)N2C2CCCCC2)ccc1OC(C)C (configuration not stated) | . | . | . | 6.3% | . | .
Cc1ccc(-c2nc3ccccc3o2)cc1NC(=S)NC(=O)c1cccs1 | 2.8% | 97.6* | -2.9% | 3.6% | -1.8% | 32.4*
O=C(CNC(=O)c1ccc2c(c1)OCCO2)N/N=C/c1ccc(Cl)cc1 | -3.8% | 2.4 | . | 3.1% | 2.4% | 11.0
Cc1cc(C)cc(N(CC(=O)NCc2ccco2)C(=O)c2snc(C(N)=O)c2N)c1 | -1.1% | 35.8* | 19.8% | 6.2% | 7.8% | 32.7*
CN(C)[C@H]1CCN([C@@H]2CS(=O)(=O)N[C@H]2COCc2ccccc2)C1 | . | . | . | -0.4% | . | .
COCCn1c(SCC(=O)Nc2cc(Cl)ccc2OC)nc2c([nH]c3ccccc32)c1=O | . | . | . | -0.2% | . | .
C/C(=N\NC(=O)c1ccccc1F)c1ccc(C#N)cc1 | -1.8% | 128.6* | -7.1% | -1.4% | -4.7% | 37.5*
CN1CCCC(OC(=O)c2ccc(Cl)cc2)C1 (configuration not stated) | 0.8% | -2.2 | 3.6% | 0.6% | -9.9% | -1.5
Cc1ccc(Nc2ncc3c(n2)CC(C)CC3=O)c(C)c1 (configuration not stated) | -0.4% | 96.9* | -5.2% | 3.4% | -2.1% | 39.0*
CCC(Oc1ccccc1F)C(=O)N1CCC(c2nc3ccccc3s2)CC1 (configuration not stated) | . | . | . | -4.6% | . | .
O=C(CSc1nnc(-c2ccccc2)o1)N1CCCC1 | 0.2% | 58.5 | 5.4% | -1.0% | 0.7% | 15.3*
COc1ccc(C(=O)Nc2sc3c(c2C#N)CCN(C(C)=O)C3)cc1 | -2.4% | -7.4 | . | -11.0% | -1.3%[11.5 µM] | 2.9
COc1ccc(-c2nnc(SCC(=O)Nc3ncc(C(F)(F)F)cc3Cl)n2CC(C)C)cc1 | -5.4% | -6.8 | -10.6% | ? | 2.5% | 14.9*
COc1ccc2c(c1OC)C(=O)N(c1cccc(C(F)(F)F)c1)C2 | 4.6% | 103.3* | -59.3% | -8.1% | 7.8% | 19.9*
CCn1c(-c2ccc3[nH]c(C)c(C)c3c2)n[nH]c1=S | -1.9% | -13.3 | -50.2% | ? | 28.2µM* | -5.1
C/C(=N/NC(=O)c1cc2ccccc2cc1O)C1C(=O)c2ccccc2C1=O | 26.5% | -8.1 | -73.6% | 1.9% | 1.1% | -2.5
S=C(NCCc1ccccc1)NC1CCCCCC1 | -31.0% | 72.9* | -35.9% | -1.5% | 0.3% | 50.8*
O=C(Cc1ccccc1)NCc1ccc2c(c1)OCO2 | 16.9% | 117.6* | 2.8% | 4.4% | -18.3% | 58.7*
COc1ccc(NC(=O)C(=O)c2cn(CC(=O)N3CCCC3)c3ccccc23)cc1OC | -2.6% | -6.0 | -6.3% | -1.7% | -3.5% | -2.7
CC(=O)Nc1cccc(NC(=O)c2oc3ccccc3c2C)c1 | -12.5% | 99.6* | -22.1% | . | -1.9% | 48.3*
CC(=O)c1ccc(NC(=O)COc2ccccc2-c2nc(-c3ccc(C)cc3)no2)cc1 | . | . | . | 3.0% | . | .
COc1ccc(C(=O)NC(Cn2ccnc2)C(C)(C)C)cc1OC1CCN(C(C)C)CC1 (configuration not stated) | 0.8% | 7.4 | 9.6% | -14.2% | 0.5% | 1.1
SMILES | SARS PLpro yeast | Shiga toxin inh | NS1 inh | Tb PYK inh | LmPK inhibitor | Cycloheximide cs
Cc1ccc(N2C(=O)C3CCCN3C2=S)cc1C (configuration not stated) | 1.1% | 28.2 | -2.7% | 15.6% | -6.5% | 15.9*
Cn1ccnc1SCC(=O)Nc1cccc(O)c1 | 2.5% | 58.1 | 10.9% | -5.3% | -2.8% | 20.8*
CCCCNC(=O)CSc1nc(N)c(C(=O)Nc2ccc(OC)cc2)s1 | -0.3% | 27.8* | 5.5% | -2.7% | -6.0% | 29.7*
O=C(Nc1ccc2c(c1)CCC2)c1ncoc1-c1ccccc1F | 1.4% | 78.7 | 1.5% | 1.1% | 4.2% | 27.3*
Cc1cc(N2CCCCC2)nc2ccc(NC(=O)CCC(=O)NCCC(C)C)cc12 | 4.1% | 49.3* | 1.7% | -2.1% | 0.9% | 35.3*
O=c1[nH]nc(-c2ccccc2)cc1-c1ccccc1 | . | . | . | -0.5% | . | .
CCOc1ccccc1-c1cncc(NC)n1 | . | . | . | 0.8% | . | .
